As usually defined, the inhibition is the drop in the measured response relative to a control, in per cent.

Hit rate of the full screen: of about 190,000 compounds, about 80 (0.04%) were called active. Cut-off read from the data, not from the text of the source: active = inhibition above about 40%. The list is a sample of the results.

Chain of Bcl-2-like protein 1 (Homo sapiens) (Q07817 whole entry, looked up): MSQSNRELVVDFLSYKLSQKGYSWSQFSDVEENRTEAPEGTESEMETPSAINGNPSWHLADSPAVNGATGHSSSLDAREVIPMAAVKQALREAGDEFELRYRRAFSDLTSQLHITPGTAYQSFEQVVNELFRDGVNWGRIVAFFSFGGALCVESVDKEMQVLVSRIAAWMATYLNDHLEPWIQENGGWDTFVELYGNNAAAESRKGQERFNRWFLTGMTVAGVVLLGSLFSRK

This test has as its target Bcl-2-like protein 1 (Homo sapiens) (UniProt Q07817). Briefly: Bcl-XL/Bim peptide interaction blockers – biochemical, multiplexed, bead flow cytometry, human Bcl-XL, primary screen (AID 1007). The following applies: Bim peptide-Bcl-XL binding, fluorescence, at 10 µM, stronger effect = higher value. In general terms: In flow cytometry, cells or beads pass a laser one at a time.
For the compound `O=C1COc2ccc(C(=O)COC(=O)c3cccnc3Cl)cc2N1`, the inhibition is -3% (inactive). Consider `O=C(CCS(=O)(=O)Cc1ccccc1)Nc1ccc2c(c1)OCCO2`, for which the inhibition was 0% (inactive). For the compound `NC1=NC2(CCCCC2)N(c2ccc(F)cc2F)C(N)=N1`, the inhibition was -6% (inactive). Regarding `COc1ccc2ccccc2c1CNc1nnnn1C`, the inhibition is 1% (inactive).

For the compound `CC(C)(C)NC(=O)COC(=O)c1cc(Br)ccc1Cl`, the inhibition is -9% (inactive). `O=C(OCC(=O)N1CCOCC1)c1ccc(N2CCOCC2)c([N+](=O)[O-])c1`: the inhibition is 1% (inactive). The result for `Cc1nc(-c2ccc(Cl)cc2)sc1C(=O)CBr` reads 0% (inactive). Consider `Cc1cccc(NC(=O)c2cccc(C(F)(F)F)c2)c1`, for which the inhibition was -3% (inactive). Take `CC[N+]1(CC)CC2=Cc3ccccc3CC2C1` (configuration not stated): the inhibition is -4% (inactive). For the compound `CNC(=O)NC(=O)C(OC(=O)c1cccc(S(=O)(=O)N2CCCCC2)c1)c1ccccc1` (configuration not stated), the inhibition is -4% (inactive). With `CCCn1c(NC(=O)C23CC4CC(CC(O)(C4)C2)C3)nc2ccccc21`, the inhibition was -2% (inactive). Take `Cc1cc(C)n(CCNCc2c(C(=O)N3C[C@@H](C)O[C@@H](C)C3)nc3ccc(Cl)cn23)n1`: the inhibition is -1% (inactive).

Consider `O=C(N/N=C/c1ccccc1O)/C(=C/c1ccccc1)CCO`, for which the inhibition is -10% (inactive).

In the case of `CCOc1ccc(CCN2C(=O)c3cccnc3C2=O)cc1OCC`, the inhibition was 0% (inactive). As to `CC(=O)c1c(Nc2ccccc2)sc(C(=O)c2ccccc2)c1C`, the inhibition is -6% (inactive). In the case of `COc1ccc2nc(Nc3nc(-c4ccncc4)cs3)sc2c1` it was -1% (inactive); in that of `Cc1ccc(-c2c(C)n([O-])c3c([n+]2=O)CCC3)cc1`, -3% (inactive).

As for `O=C(CO/N=C/c1ccccc1OC(F)F)NC1CCCC1`, the inhibition is 1% (inactive). Consider `Cc1ccccc1N(C(=O)Cc1cccs1)C(C(=O)NC1CCCCC1)c1cn(C)nc1C` (configuration not stated), for which the inhibition was -5% (inactive). The result for `Cc1cc(NC(=O)CSc2nccn2-c2ccc([N+](=O)[O-])cc2)no1` reads -15% (inactive); that for `Cc1nnc(SCC(=O)NNC(=O)c2ccc(Cl)cc2)n1CC1CCCO1` (configuration not stated), -6% (inactive). As for `Cc1ccc(N(C(=O)Cc2cccs2)C(C(=O)NCC2CCCO2)c2ccncc2)cc1` (configuration not stated), the inhibition was 2% (inactive).

Regarding `Cc1cccc(N2CCN(c3ccc(C(N)=O)cc3[N+](=O)[O-])CC2)c1C`, the inhibition is 0% (inactive). As for `CCOc1ncccc1C(=O)N(CC)CC(=O)Nc1ccc(NC(C)=O)cc1`, the inhibition is -9% (inactive).

`CN(c1ccccc1)S(=O)(=O)c1cc(C(=O)Nc2nc3ccccc3[nH]2)ccc1Cl`: the inhibition is 8% (inactive).

As for `COC(=O)CN1C(=S)N(c2ccccc2)C(=O)C1CC(=O)Nc1ccc(Cl)cc1` (configuration not stated), the inhibition is -5% (inactive). The result for `N#C/C(=C(/O)COC(=O)COc1ccc(Cl)cc1)c1nc2ccccc2[nH]1` reads -11% (inactive). As for `COCCCNC(=S)NCCNc1nc2cc(C)c(C)cc2cc1C#N`, the inhibition is -1% (inactive). `S=C(NCC1CCCO1)N1CCN(c2ccc(Cl)c(Cl)c2)CC1` (configuration not stated): the inhibition was -1% (inactive). As for `CCn1cnc2scc(-c3ccc(C)c(C)c3)c2c1=O`, the inhibition was 0% (inactive). As for `CC(C)Oc1ccc(CCc2nnc(SCC(=O)O)n2-c2ccccc2)cc1`, the inhibition was -5% (inactive). As for `COc1ccccc1OCC(=O)OCn1c(SC)nnc(C)c1=O`, the inhibition was -7% (inactive).

As to `N=C1/C(=C/c2cccn2-c2cccc([N+](=O)[O-])c2)C(=O)N=C2SC=CN12`, the inhibition was -5% (inactive). For `Cc1c(C(=O)NCCN2C(=O)S/C(=C\c3cccs3)C2=O)cccc1[N+](=O)[O-]`, the inhibition is -6% (inactive).

As to `CCCn1nc(NS(=O)(=O)c2ccccc2)c2cc3cc(C)ccc3nc21`, the inhibition was 0% (inactive). Turning to `Cc1ccc(NC(=O)CSc2nc(CSc3ccc(C)cc3)cc(=O)[nH]2)cc1`, the inhibition is -1% (inactive).

Regarding `CN(C)C(CNC(=O)Cc1ccc([N+](=O)[O-])cc1)c1ccccc1` (configuration not stated), the inhibition was -1% (inactive). In the case of `S=c1[nH]nc(-c2cccs2)n1/N=C/c1cccs1` it was 1% (inactive).

Regarding `FC(F)(F)c1cccc(Cc2noc(CN3CCC(N4CCCCC4)CC3)n2)c1`, the inhibition is 0% (inactive).

In the case of `COc1ccc(C/C(C)=N/NC(=O)c2ccncc2)cc1`, the inhibition is -3% (inactive). With `Cc1ccc(N(C(=O)c2ccc(S(=O)(=O)N(C)C)cc2)C2C=CS(=O)(=O)C2)cc1` (configuration not stated), the inhibition is 0% (inactive). For `Cc1ccc(C(=O)/C=C/Nc2ccc(S(=O)(=O)Nc3onc(C)c3C)cc2)cc1`, the inhibition was -1% (inactive).

As to `O=C(CNCc1ccc(Cl)cc1)Nc1cccc(C(=O)O)c1`, the inhibition was -5% (inactive). As for `CNS(=O)(=O)c1ccc(NC(=O)C2CC(=O)N(c3ccc(Cl)cc3)C2)cc1` (configuration not stated), the inhibition was -2% (inactive). Consider `CC(=O)Nc1ccc(NC(=O)C(C)n2c3ccccc3c3nc(=O)cc(C)n32)cc1` (configuration not stated), for which the inhibition is 0% (inactive). On to `O=C(O)c1cccc(NC(=S)N/N=C/c2c[nH]c3ccccc23)c1`, for which the inhibition is -4% (inactive). On to `CCOC(=O)CN1C(=O)N[C@@H](c2ccc(Br)cc2)C(C(C)=O)=C1C`, for which the inhibition is -2% (inactive). With `COc1ccc(C(C(=O)NC2CCCCC2)N(C(=O)Cc2c[nH]c3ccccc23)c2ccccc2)cc1OC` (configuration not stated), the inhibition is 10% (inactive).

On to `COc1cc(CN(C)Cc2nc3cc(C(F)(F)F)ccc3c(=O)[nH]2)ccc1OC(F)F`, for which the inhibition was 0% (inactive). On to `COCCN(CCOC)S(=O)(=O)c1ccc(/C(O)=C(\C#N)c2nc3ccccc3[nH]2)cc1`, for which the inhibition was -3% (inactive). Consider `O=C(NCc1ccccc1Cl)C1CCCO1` (configuration not stated), for which the inhibition was 2% (inactive).

In the case of `O=C(O)c1ccccc1-c1ccccc1C(=O)NCc1cccnc1`, the inhibition was -2% (inactive). The result for `Cc1ccccc1-n1nc(SCC(=O)O)sc1=S` reads 2% (inactive). The result for `COc1ccc(-c2[nH]ncc2CN(C)Cc2cc(C)[nH]n2)c(F)c1` reads -3% (inactive); that for `CCOCCCNC(=S)N1CCC(NC(=O)C2CCCCC2)CC1`, -3% (inactive); that for `CNC(=S)N/N=C/c1cn(Cc2ccc(C)cc2)c2ccccc12`, -5% (inactive). In the case of `COc1ccc(C(=O)C2CCCN(C(=O)c3cc4nc(C)cc(C)n4n3)C2)cc1F` (configuration not stated) it was -2% (inactive); in that of `CC(C)NC(=O)C(=O)NCCCOC(C)C`, -6% (inactive).

In the case of `NC(=S)N/N=C/c1coc2cc(Cl)ccc2c1=O`, the inhibition was -5% (inactive). For `Cc1ccc(Nc2nnc(SCC(=O)c3cc4ccccc4o3)s2)cc1C`, the inhibition was -20% (inactive). With `COc1cc(NC(=S)N2CCCC(C)C2)c(OC)cc1Cl` (configuration not stated), the inhibition was -7% (inactive).

As for `CC(C)COP(=O)(c1ccc(N(C)C)cc1)C(Nc1ccccc1)c1cccnc1` (configuration not stated), the inhibition was -15% (inactive).
